These results are taken from PubChem BioAssay (NCI).

Where “and” joins values, the source holds several entries; their conditions need not be identical. Equal values may be shown once. The panel holds about 83,000 compounds, 20% with a hit somewhere; the sample as a whole holds those more often.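 Percent growth is the endpoint: 0 to 100 indicates growth inhibition (40 means 60% inhibition), 0 means no net growth, and negative values indicate cell death.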 Calls of active or inactive are those of the source. How the source made its calls: active means growth percent below 10; inactive means the rest.

The subject of the assay is MDA-MB-468 breast. Kind of assay: NCI-60 one-dose screen, 48 h (100 = growth as untreated, 0 = no growth, -100 = all killed). The settings on record: 10 µM unless noted.
Take `Cc1cccc(C[C@H](NC(=O)Nc2ccc(C)cc2F)C(=O)N[C@@H]2C(=O)N3C[C@H](O)C[C@H]3C(=O)N3CCN(C)C[C@H]3C(=O)N[C@@H](C)C(=O)N3C[C@H](C)C[C@H]3C(=O)O[C@H]2C)c1`: the growth is 6.46% (active). The same measure for `CCN(CC)C(=O)/C=C(/C)c1ccccc1`: 87.6% (inactive); for `Nc1nccc2c1ccn2-c1ccc(NC(=O)c2ccc(N3CCOCC3)c(C(F)(F)F)c2)cc1`: 27.6% (inactive). Then `Cc1nn(-c2ccccc2)c(N2CCOCC2)c1-c1nc2ccc([N+](=O)[O-])cc2[nH]1`, with 94.3% (inactive); and `COc1ccc2c(c1)C(c1cc(OC)c3c(c1)OCO3)C1=C(COC1=O)N2` (stereo not given), with -14.4% (active); and `CCCCCCC1(/C=N/NC(N)=O)NC(=O)NC1=O` (stereo not given), with 92.1% (inactive). Consider `Cc1cc(C(=O)Nc2ncnc3nc[nH]c23)no1`, for which the growth was 96.4% (inactive). Turning to `O=C(c1ccc(Nc2nccc(NCCCNc3ccnc4cc(Cl)ccc34)n2)cc1)N1CCCCC1`, the growth was 29.5% (inactive).

Regarding `Nc1ccc(N2CCOCC2)cc1`, the growth was 96.9% (inactive). The same measure for `CN(C)CCCOc1ccc(NC2=C(Cl)C(=O)C(Nc3ccc(OCCCN(C)C)cc3)=C(Cl)C2=O)cc1`: -57.2% (active); for `CCOC(=O)CC1CSC(Nc2ccccc2)=N1` (stereo not given): 106% (inactive); for `CCN(CC)CCOc1nc2cc(OC)c(OC)cc2c2c1-c1ccc(OC)cc1C2=O`: 84% (inactive). Then `COc1ccc(C2CC(c3cc(Cl)c(C)cc3OC)=NN2c2ccc(S(N)(=O)=O)cc2)cc1OC` (stereo not given), with 94.6% (inactive); and `C=C1C(=O)O[C@H]2[C@H]1CC/C(Cn1cc(-c3ccccc3)nn1)=C\CC[C@@]1(C)O[C@@H]21`, with -38.5% (active); and `NCCCNc1nc2ccccc2c2c(=O)c3cc(F)cc(F)c3sc12`, with 70.3% (inactive). On to `N#Cc1c(-c2ccccc2)nc(SCC(=O)Nc2nc(-c3ccc(Cl)cc3)cs2)[nH]c1=O`, for which the growth was 85.7% (inactive).

Turning to `CCOc1ccc(Nc2c3ccccc3nc3ccccc23)cc1`, the growth is 102% (inactive) and -9.77% (active). The same measure for `COc1cc([C@@H]2c3cc4c(cc3[C@H](O)[C@H]3COC[C@@H]23)OCO4)cc(OC)c1OC`: 58% (inactive).

`COc1cc2c(c(OC)c1O)C(=O)C(OC)C(c1ccc(O)c(O)c1)O2` (stereo not given): the growth is 7.99% (active). The same measure for `COc1cc(C2CC(c3ccc(Nc4ccnc5cc(Cl)ccc45)cc3)=NN2C=O)cc(OC)c1OC` (stereo not given): -7.9% (active); for `Oc1c(Cl)c2ccccc2c2ccccc12`: 112% (inactive). The same measure for `c1cc2c(cc1-c1cnc3nonc3n1)OCO2`: 84.6% (inactive); for `FC(F)(F)c1ccc(/C=N/Nc2nnc3n2N=C(c2ccc(Cl)cc2)CS3)cc1`: 74.3% (inactive); for `CCCCC(C#N)C(N)=O` (stereo not given): 119% (inactive).

As for `Cc1cc(O)c(C(C)C)cc1N`, the growth is 8.67% (active) and -40.1% (active). The same measure for `Clc1nc(Nc2ccccc2)nc(Nc2ccccc2)n1`: 57.3% (inactive); for `COc1cc(-c2cc(-c3ccc(N(C)C)cc3)nc(N3CCC(O)CC3)c2C#N)cc(OC)c1OC`: -21.2% (active). For `NN1C(=O)CSC1=S`, the growth was 119% (inactive). The same measure for `Brc1cnc2ccccc2c1`: 113% (inactive); for `CS(=O)/C(C#N)=C\C=C\c1cccc(Cl)c1` (stereo not given): 3.26% (active); for `O=C(CN1CCN(c2cc3c(cc2F)c(=O)c(C(=O)N/N=C/c2ccccc2)cn3C2CC2)CC1)N/N=C\c1ccccc1`: 85.4% (inactive). Consider `O=[N+]([O-])c1ccc(-n2[nH]nnc2=S)cc1`, for which the growth was 123% (inactive).

For `Nc1n[nH]c2cccc(C#Cc3cccc(C(=O)Nc4cc(CN5CCOCC5)cc(C(F)(F)F)c4)c3)c12`, the growth was 89.7% (inactive). Then `CC1=Nc2cnc(Nc3ccc(N4CCCCC4)cc3)nc2Nc2ccccc21`, with 54.9% (inactive); and `CCOC(=O)C1=C(CCl)NC(=O)NC1c1ccc2c(c1)OCO2` (stereo not given), with -1.1% (active); and `C=C(C)[C@@H]1CCC[C@]2(C(=O)O)CC[C@]3(C)[C@@H](CC[C@@H]4[C@@]5(C)C/C(=C/c6ccncc6)C(=O)C(C)(C)[C@@H]5CC[C@]43C)[C@@H]12`, with 16.6% (inactive). On to `CC(C)(C)[Si](C)(C)OC1[C@@H](O[Si](C)(C)C(C)(C)C)[C@@H](CNC(=O)NC(=O)NC(=O)CI)O[C@H]1n1cnc2c(NC(=O)Nc3ccccc3)ncnc21` (stereo not given in full), for which the growth is 75.5% (inactive). Then `CN1CCN(Cc2ccc(NC(=O)c3cncc(C#Cc4cnc(N)c5ncccc45)c3)cc2Cl)CC1`, with 85.4% (inactive). Consider `Nc1nc(-c2cccnc2)nc2c1sc(=S)n2-c1ccccc1`, for which the growth was 103% (inactive).

For the compound `Cc1cc(N2CCN(CC(=O)Nc3ccc4c(ccn4Cc4ccccc4)c3)CC2)nc(N2CCCCCC2)n1`, the growth was 13.1% (inactive).
